Legend:
Experiment in all cases: DAPPL (digital affinity profiling via proximity ligation, sequencing); 10 mM Tris-HCl pH 7.5, 50 mM NaCl, 1 mM DTT, 4% glycerol, room temperature, 30 min; GST-TFs on glutathione beads, 16-mer random dsDNA library, 0.1% formaldehyde crosslink after washing; high values mean tight binding
Conditions in all cases: protein: recombinant; tags: N-terminal GST; dsDNA, one strand shown
FEV = biological target: T1, FEV (Homo sapiens, UniProt Q99581 1-238)
T1 sequence: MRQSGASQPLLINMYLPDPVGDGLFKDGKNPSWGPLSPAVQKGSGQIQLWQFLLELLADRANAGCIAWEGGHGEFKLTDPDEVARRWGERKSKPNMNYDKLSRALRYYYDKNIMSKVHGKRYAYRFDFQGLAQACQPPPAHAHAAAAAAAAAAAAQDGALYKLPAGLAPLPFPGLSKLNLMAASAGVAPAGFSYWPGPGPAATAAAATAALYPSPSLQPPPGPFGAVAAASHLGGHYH
Procedure, shortened: (§1)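 Yeast served to express human transcription factors as GST fusions, which were then captured on glutathione beads and labelled with DNA barcodes. Pooled with a tag-only sample, they were incubated with 200 nmole of a 16-mer random double-stranded DNA library for 30 min at room temperature in Tris/NaCl/DTT/glycerol buffer, washed, crosslinked with 0.1% formaldehyde, ligated by proximity, amplified by PCR and sequenced. Dividing each hexamer's read frequency for a factor by its frequency for the tag-only sample gives the binding signal.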

ETV5 = ETV5 (Homo sapiens, UniProt P41161 1-510)
Procedure, shortened: as §1

SPIC = biological target: T2, SPIC (Homo sapiens, UniProt Q8N5J4 1-248)
T2 sequence: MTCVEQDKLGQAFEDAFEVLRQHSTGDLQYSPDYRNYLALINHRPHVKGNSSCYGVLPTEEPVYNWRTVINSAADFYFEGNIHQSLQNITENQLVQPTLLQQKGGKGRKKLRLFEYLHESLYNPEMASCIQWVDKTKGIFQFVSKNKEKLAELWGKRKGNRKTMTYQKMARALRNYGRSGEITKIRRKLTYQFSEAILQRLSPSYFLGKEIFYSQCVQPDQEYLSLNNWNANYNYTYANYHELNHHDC
Procedure, shortened: as §1

ELF4 = ELF4 (Homo sapiens, UniProt Q99607 1-663)
Procedure, shortened: as §1

ELK4 = biological target: T3, ELK4 (Homo sapiens, UniProt P28324-2 1-405)
T3 sequence: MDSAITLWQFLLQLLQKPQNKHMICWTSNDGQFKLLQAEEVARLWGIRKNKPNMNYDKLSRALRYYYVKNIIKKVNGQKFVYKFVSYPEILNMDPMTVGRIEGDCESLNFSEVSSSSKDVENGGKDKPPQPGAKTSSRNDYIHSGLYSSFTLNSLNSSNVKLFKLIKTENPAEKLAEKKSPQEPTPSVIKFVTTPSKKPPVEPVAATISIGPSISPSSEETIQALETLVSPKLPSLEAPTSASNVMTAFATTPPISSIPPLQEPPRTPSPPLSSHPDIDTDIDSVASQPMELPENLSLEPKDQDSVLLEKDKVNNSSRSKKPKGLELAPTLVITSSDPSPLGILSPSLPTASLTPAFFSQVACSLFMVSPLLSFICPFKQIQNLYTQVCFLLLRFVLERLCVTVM
Procedure, shortened: as §1

ETV2 = biological target: T4, ETV2 (Homo sapiens, UniProt O00321 1-342)
T4 sequence: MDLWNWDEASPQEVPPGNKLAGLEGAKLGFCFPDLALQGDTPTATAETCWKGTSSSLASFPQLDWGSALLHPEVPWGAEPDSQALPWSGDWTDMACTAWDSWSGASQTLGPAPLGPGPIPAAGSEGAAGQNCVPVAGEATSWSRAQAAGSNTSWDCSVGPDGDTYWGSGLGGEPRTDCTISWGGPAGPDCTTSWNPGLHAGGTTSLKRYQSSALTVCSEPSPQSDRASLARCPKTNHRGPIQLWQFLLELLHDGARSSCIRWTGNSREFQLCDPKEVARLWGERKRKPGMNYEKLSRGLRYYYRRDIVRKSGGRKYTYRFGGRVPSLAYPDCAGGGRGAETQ
Procedure, shortened: as §1

ELF3 = biological target: T5, ELF3 (Homo sapiens, UniProt P78545 1-371)
T5 sequence: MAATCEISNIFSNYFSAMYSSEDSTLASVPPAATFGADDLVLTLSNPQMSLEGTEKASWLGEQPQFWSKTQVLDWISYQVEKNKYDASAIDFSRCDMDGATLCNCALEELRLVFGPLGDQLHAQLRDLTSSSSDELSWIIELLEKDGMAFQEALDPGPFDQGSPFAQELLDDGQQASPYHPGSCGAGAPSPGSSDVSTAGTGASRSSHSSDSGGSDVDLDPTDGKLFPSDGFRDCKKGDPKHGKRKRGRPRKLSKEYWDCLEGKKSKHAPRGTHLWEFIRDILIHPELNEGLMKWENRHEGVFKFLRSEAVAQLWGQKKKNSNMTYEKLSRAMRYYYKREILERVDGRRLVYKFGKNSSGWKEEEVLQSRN
Procedure, shortened: as §1

ETV1 = ETV1 (Homo sapiens, UniProt P50549 1-477)
Procedure, shortened: as §1

Chain of ETV5 (P41161 whole entry): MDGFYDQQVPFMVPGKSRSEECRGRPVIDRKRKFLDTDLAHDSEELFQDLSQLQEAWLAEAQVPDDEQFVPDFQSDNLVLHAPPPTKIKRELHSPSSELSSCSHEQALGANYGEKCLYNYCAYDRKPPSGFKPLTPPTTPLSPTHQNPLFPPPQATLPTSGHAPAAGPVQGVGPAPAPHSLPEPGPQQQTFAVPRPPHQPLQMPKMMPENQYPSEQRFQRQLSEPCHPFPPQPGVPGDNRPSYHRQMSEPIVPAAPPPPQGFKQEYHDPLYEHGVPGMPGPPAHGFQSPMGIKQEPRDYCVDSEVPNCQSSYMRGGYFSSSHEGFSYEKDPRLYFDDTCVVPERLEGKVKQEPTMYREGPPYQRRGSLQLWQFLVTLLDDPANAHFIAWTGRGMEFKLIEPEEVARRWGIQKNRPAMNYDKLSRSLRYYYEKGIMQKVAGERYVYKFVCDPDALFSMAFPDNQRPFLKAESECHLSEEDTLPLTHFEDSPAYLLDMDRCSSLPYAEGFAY
Chain of ELF4 (Q99607 whole entry): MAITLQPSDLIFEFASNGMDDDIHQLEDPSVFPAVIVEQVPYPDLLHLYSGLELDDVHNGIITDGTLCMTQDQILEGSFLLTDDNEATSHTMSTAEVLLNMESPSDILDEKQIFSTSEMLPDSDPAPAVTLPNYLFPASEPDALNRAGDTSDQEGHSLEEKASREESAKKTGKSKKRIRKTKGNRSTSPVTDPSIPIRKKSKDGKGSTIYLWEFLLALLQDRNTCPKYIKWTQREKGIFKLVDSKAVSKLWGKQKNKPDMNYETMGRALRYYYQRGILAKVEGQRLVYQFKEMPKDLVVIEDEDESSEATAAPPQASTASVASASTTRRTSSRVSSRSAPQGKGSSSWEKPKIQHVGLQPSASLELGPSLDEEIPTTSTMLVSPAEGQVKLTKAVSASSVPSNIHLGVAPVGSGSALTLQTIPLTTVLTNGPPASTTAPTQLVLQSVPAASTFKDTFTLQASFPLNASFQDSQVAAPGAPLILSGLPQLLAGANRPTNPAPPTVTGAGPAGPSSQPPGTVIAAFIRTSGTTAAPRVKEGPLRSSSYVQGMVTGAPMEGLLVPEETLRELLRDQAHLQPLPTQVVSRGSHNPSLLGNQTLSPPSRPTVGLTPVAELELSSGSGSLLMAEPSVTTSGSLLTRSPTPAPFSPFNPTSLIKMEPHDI
Chain of ETV1 (P50549 whole entry): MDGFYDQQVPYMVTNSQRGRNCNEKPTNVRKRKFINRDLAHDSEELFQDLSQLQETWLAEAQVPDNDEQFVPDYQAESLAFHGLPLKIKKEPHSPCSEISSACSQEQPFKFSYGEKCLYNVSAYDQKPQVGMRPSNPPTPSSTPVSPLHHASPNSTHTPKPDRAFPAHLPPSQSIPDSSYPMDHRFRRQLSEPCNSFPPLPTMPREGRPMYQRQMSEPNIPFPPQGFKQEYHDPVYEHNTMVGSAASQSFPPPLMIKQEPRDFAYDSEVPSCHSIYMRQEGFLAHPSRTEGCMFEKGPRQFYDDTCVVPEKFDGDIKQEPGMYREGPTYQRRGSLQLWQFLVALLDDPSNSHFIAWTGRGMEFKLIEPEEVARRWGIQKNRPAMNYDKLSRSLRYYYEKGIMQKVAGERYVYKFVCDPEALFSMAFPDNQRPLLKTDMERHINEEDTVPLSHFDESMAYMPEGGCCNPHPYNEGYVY

| Sequence | binding signal (FEV) | binding signal (ETV5) | binding signal (SPIC) | binding signal (ELF4) | binding signal (ELK4) | binding signal (ETV2) | binding signal (ELF3) | binding signal (ETV1) |
| --- | --- | --- | --- | --- | --- | --- | --- | --- |
| GTCCTC | 1.12 fold enrichment (6-mer frequency, TF over GST control) | 1.21 fold enrichment (6-mer frequency, TF over GST control) | 1.14 fold enrichment (6-mer frequency, TF over GST control) | 1.27 fold enrichment (6-mer frequency, TF over GST control) | 1.34 fold enrichment (6-mer frequency, TF over GST control) | 1.4 fold enrichment (6-mer frequency, TF over GST control) | 1.16 fold enrichment (6-mer frequency, TF over GST control) | 1.25 fold enrichment (6-mer frequency, TF over GST control) |
| GTCCCG | 1.24 fold enrichment (6-mer frequency, TF over GST control) | 1.19 fold enrichment (6-mer frequency, TF over GST control) | 1.23 fold enrichment (6-mer frequency, TF over GST control) | 1.17 fold enrichment (6-mer frequency, TF over GST control) | 1.23 fold enrichment (6-mer frequency, TF over GST control) | 1.06 fold enrichment (6-mer frequency, TF over GST control) | 1.26 fold enrichment (6-mer frequency, TF over GST control) | 1.27 fold enrichment (6-mer frequency, TF over GST control) |
| GCGGAA | 1.34 fold enrichment (6-mer frequency, TF over GST control) | 1.56 fold enrichment (6-mer frequency, TF over GST control) | 1.5 fold enrichment (6-mer frequency, TF over GST control) | 1.21 fold enrichment (6-mer frequency, TF over GST control) | 1.05 fold enrichment (6-mer frequency, TF over GST control) | 1.34 fold enrichment (6-mer frequency, TF over GST control) | 1.53 fold enrichment (6-mer frequency, TF over GST control) | 1.42 fold enrichment (6-mer frequency, TF over GST control) |
| CACCAA | 1.12 fold enrichment (6-mer frequency, TF over GST control) | 1.1 fold enrichment (6-mer frequency, TF over GST control) | 1.12 fold enrichment (6-mer frequency, TF over GST control) | 1.12 fold enrichment (6-mer frequency, TF over GST control) | 1.13 fold enrichment (6-mer frequency, TF over GST control) | 1.12 fold enrichment (6-mer frequency, TF over GST control) | 1.1 fold enrichment (6-mer frequency, TF over GST control) | 1.01 fold enrichment (6-mer frequency, TF over GST control) |
| CCACAT | 1.27 fold enrichment (6-mer frequency, TF over GST control) | 1.17 fold enrichment (6-mer frequency, TF over GST control) | 1.29 fold enrichment (6-mer frequency, TF over GST control) | 1.21 fold enrichment (6-mer frequency, TF over GST control) | 1.28 fold enrichment (6-mer frequency, TF over GST control) | 1.17 fold enrichment (6-mer frequency, TF over GST control) | 1.17 fold enrichment (6-mer frequency, TF over GST control) | 1.21 fold enrichment (6-mer frequency, TF over GST control) |
| CACTCA | 1.16 fold enrichment (6-mer frequency, TF over GST control) | 1.09 fold enrichment (6-mer frequency, TF over GST control) | 1.3 fold enrichment (6-mer frequency, TF over GST control) | 1.18 fold enrichment (6-mer frequency, TF over GST control) | 1.17 fold enrichment (6-mer frequency, TF over GST control) | 1.27 fold enrichment (6-mer frequency, TF over GST control) | 1.17 fold enrichment (6-mer frequency, TF over GST control) | 1.1 fold enrichment (6-mer frequency, TF over GST control) |
| GGAAGC | 1.74 fold enrichment (6-mer frequency, TF over GST control) | 1.79 fold enrichment (6-mer frequency, TF over GST control) | 1.39 fold enrichment (6-mer frequency, TF over GST control) | 1.4 fold enrichment (6-mer frequency, TF over GST control) | 1.43 fold enrichment (6-mer frequency, TF over GST control) | 1.54 fold enrichment (6-mer frequency, TF over GST control) | 1.48 fold enrichment (6-mer frequency, TF over GST control) | 1.82 fold enrichment (6-mer frequency, TF over GST control) |
| TGTGCA | 1.1 fold enrichment (6-mer frequency, TF over GST control) | 1.15 fold enrichment (6-mer frequency, TF over GST control) | 1.38 fold enrichment (6-mer frequency, TF over GST control) | 1.11 fold enrichment (6-mer frequency, TF over GST control) | 1.09 fold enrichment (6-mer frequency, TF over GST control) | 1.01 fold enrichment (6-mer frequency, TF over GST control) | 1.09 fold enrichment (6-mer frequency, TF over GST control) | 1.05 fold enrichment (6-mer frequency, TF over GST control) |
| CACCCT | 1.15 fold enrichment (6-mer frequency, TF over GST control) | 1.19 fold enrichment (6-mer frequency, TF over GST control) | 1.13 fold enrichment (6-mer frequency, TF over GST control) | 1.24 fold enrichment (6-mer frequency, TF over GST control) | 1.07 fold enrichment (6-mer frequency, TF over GST control) | 1.26 fold enrichment (6-mer frequency, TF over GST control) | 1.08 fold enrichment (6-mer frequency, TF over GST control) | 1.24 fold enrichment (6-mer frequency, TF over GST control) |
